BoNT F protease = blocks Botulinum neurotoxin F light chain protease; AID 588497; 360,000 compounds, 0.22% hits; inhibition, % at 10 µM; Multiplex microsphere protease cleavage assay, flow cytometry; in the data active means inhibition above about 35%, passing the limit was not always enough; inconclusive means no clear call, values can overlap the other calls; further: plate controls were buffer without enzyme for full effect and enzyme alone for no effect
FBA Mtb inh = Mtb fructose-bisphosphate aldolase inhibition; AID 588726; inhibition, % at 1 µM; purified M. tuberculosis FBA, fluorescence read-out; 360,000 compounds, 2.3% hits; in the data active means inhibition above about 27%;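 further: 0% = vehicle and 100% = reference inhibitor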
Anthrax LF inh2 = anthrax lethal factor protease inhibition | P15917 | multiplex microsphere protease cleavage assay, LF | AID 588501 | 360,000 compounds, 0.12% hits | inhibition, % at 10 µM; in the data active means inhibition above about 30%; inconclusive means no clear call, values can overlap the other calls; further: plate controls were buffer without enzyme for full effect and enzyme alone for no effect
Target sequence (P15917 whole entry, looked up): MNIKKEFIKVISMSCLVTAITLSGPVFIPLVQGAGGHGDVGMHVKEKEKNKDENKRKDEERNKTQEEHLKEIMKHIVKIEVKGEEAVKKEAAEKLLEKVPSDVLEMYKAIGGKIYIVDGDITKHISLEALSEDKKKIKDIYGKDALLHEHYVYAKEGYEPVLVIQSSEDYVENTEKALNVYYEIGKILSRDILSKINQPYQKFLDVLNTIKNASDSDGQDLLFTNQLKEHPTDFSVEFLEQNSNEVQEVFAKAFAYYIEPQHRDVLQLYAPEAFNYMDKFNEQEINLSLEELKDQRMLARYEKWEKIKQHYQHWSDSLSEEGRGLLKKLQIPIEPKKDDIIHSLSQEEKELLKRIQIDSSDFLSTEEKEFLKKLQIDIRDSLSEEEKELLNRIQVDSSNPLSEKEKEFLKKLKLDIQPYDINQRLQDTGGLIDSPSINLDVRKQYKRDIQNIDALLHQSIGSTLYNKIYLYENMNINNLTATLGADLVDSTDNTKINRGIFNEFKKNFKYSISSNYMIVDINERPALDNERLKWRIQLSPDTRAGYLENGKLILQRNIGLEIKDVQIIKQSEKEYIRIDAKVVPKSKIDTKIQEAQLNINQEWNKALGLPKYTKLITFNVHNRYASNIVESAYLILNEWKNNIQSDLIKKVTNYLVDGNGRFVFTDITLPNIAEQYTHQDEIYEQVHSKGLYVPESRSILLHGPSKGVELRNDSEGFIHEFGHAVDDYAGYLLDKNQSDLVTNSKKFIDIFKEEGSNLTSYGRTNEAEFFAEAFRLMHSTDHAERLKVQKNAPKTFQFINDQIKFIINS
GDH-TPI inh = counter-screen for M. tuberculosis FBA inhibitors: GDH-TPI coupled enzymes; GDH-TPI coupled enzyme counterscreen, NADH absorbance; inhibition, % at 4.8 µM; 360,000 compounds, 1.2% hits; in the data active means inhibition above about 30%;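 further: 0% = DMSO wells and 100% = wells lacking the enzyme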
BoNT-A LC inh2 = inhibitors of Botulinum neurotoxin A light chain protease; 360,000 compounds, 0.17% hits; AID 588499; inhibition, % at 10 µM; multiplex microsphere protease substrate cleavage, flow cytometry; in the data active means inhibition above about 30%; inconclusive means no clear call, values can overlap the other calls; further: plate controls were buffer without enzyme for full effect and enzyme alone for no effect
Bead autofluor = counter-screen for toxin protease inhibitors: compound fluorescence | compound autofluorescence counterscreen, microsphere flow cytometry; stronger effect = higher value | fluorescence intensity (test concentration not listed) | 360,000 compounds, 3.1% hits | AID 624483; in the data active means fluorescence intensity above about 16000; inconclusive means no clear call, values can overlap the other calls
BoNT-A LC CP1 = inhibitors of Botulinum neurotoxin A light chain protease; shares compounds with BoNT F protease; multiplex microsphere protease assay, flow cytometry; AID 602139; 720 compounds, 3% hits; inhibition, % at 10 µM; in the data active means inhibition above about 32%
BoNT-F LC CP1 = blocks botulinum neurotoxin F light chain protease | shares compounds with BoNT F protease | multiplex microsphere protease cleavage assay, flow cytometry | inhibition, % at 10 µM | 720 tested, under 10 active | AID 602140
Anthrax LF CP1 = blocks anthrax lethal factor protease; shares compounds with BoNT F protease; multiplex microsphere protease cleavage assay, LF; inhibition, % at 10 µM; 720 tested, under 10 active; AID 602142
* marks the source's active call; other numbers are inactive results; ? = inconclusive; / = not tested or not shown; + = active, no number. In the library only some 6.7% were active in any assay of this set; here they are far more common. Unless noted, how the calls were made is not given here.

SMILES	BoNT F protease	FBA Mtb inh	Anthrax LF inh2	GDH-TPI inh	BoNT-A LC inh2	Bead autofluor	BoNT-A LC CP1	BoNT-F LC CP1	Anthrax LF CP1
CCCS(=O)(=O)NCc1ccc2c(c1)cc(C)n2C	-41.4	3.0	3.4	19.2	69.3*	?	1.4	-13.8	-2.4
OC(CNC1Cc2ccccc2C1)c1ccccc1 (stereo unspecified)	35.7*	4.2	-4.8	0.3	3.8	2820	-0.8	-3.0	0.1
CCOC(=O)CSc1nc2sc3c(c2c(=O)n1-c1ccc(OC)cc1)CCN(C)C3	?	2.0	3.2	24.8	42.0*	4383	1.5	-3.5	-3.2
COCCN1C(=O)N(c2cccc(C)c2)C(=O)C1CC(=O)Nc1ccc(OC)cc1 (stereo unspecified)	37.2*	-1.6	3.1	-7.7	0.6	3457	-0.1	0.6	-1.3
CCCCCCn1c(O)c(/C=C2\C=NN=C2c2ccccc2)sc1=S	2.2	-5.0	2.0	3.3	3.3	2076	/	/	/
O=C(Nc1ccc2nc(-c3cccs3)c(-c3cccs3)nc2c1)N1CCOCC1	28.8	4.5	41.3*	10.0	68.2*	18209*	38.6*	2.1	15.8
Cc1cccc(C(C)(C)C)c1OCCOCCN1CCCC1	37.6*	0.1	-0.3	8.6	4.4	2192	0.9	-2.2	-2.2
COc1ccc(-n2nc(C(=O)NCC(=O)Nc3cccc(Cl)c3)c3ccccc3c2=O)cc1OC	51.2*	0.7	3.9	-5.2	5.9	3717	1.4	-1.1	-1.2
COc1ccc2nc(C)cc(NCc3ccc(F)cc3)c2c1	134.4*	9.4	14.4	1.5	15.8	84261*	-10.9	74.5*	6.6
O=C(/C=C/c1ccccc1)N1CCN(C(=O)c2ccco2)CC1	0.3	4.2	1.5	14.0	0.2	8132	/	/	/
O=C(O)CS(=O)(=O)CC(=O)NCc1cccc(C(F)(F)F)c1	49.8*	-3.2	1.6	9.9	4.2	2638	0.5	-6.5	-2.4
CNc1cc(C)c(C#N)c2nc3ccccc3n12	7.4	+	32.2*	4.5	0.4	3969	0.3	-1.4	-4.8
O=C(Nc1ccc2oc(-c3ccccc3F)nc2c1)c1ccccc1F	?	2.5	5.1	2.3	-3.0	4442	/	/	/
Cc1nc2ccc([N+](=O)[O-])cc2c(=O)n1Cc1cccc(F)c1	85.3*	5.2	60.4*	14.7	4.4	7839	-3.4	-11.3	-0.1
Cc1ccc(NC(=S)N(CCCN2CCN(C)CC2)Cc2cccs2)cc1	-6.4	-1.3	-5.0	-0.6	-0.9	3315	/	/	/
CNc1ccc(Br)cc(C(=O)/C=C/c2ccc(OC)cc2OC)c1=O	-11.0	1.9	13.5	29.6	22.6	9593	/	/	/
COc1ccccc1OCC(=O)Nc1ccccc1C(=O)NCc1cccnc1	-19.6	-0.7	-4.4	-0.4	-1.6	3041	/	/	/
COc1cccc(-c2cc(-c3cccnc3)c(C#N)c(N)n2)c1	-2.3	+	-0.1	31.6*	-1.6	5444	/	/	/
Fc1cccc(-c2cc3nc4c(c(N5CCC6(CC5)OCCO6)n3n2)CCCC4)c1	-14.8	2.7	-1.1	4.9	-1.1	10026	/	/	/
CC(=O)c1cnc(Nc2ccccc2)s1	-3.3	-2.3	-0.8	22.9	0.0	3071	/	/	/
Cc1cccc(NC(=S)N(CCc2nc3cc(C)c(C)cc3[nH]2)Cc2cccnc2)c1	-7.8	0.4	-1.8	-4.5	0.3	7944	/	/	/
CC(C)OCCCn1c(=N)c(S(=O)(=O)c2ccccc2)cc2c(=O)n3ccccc3nc21	8.3	12.9	-1.4	13.4	1.4	5816	/	/	/
Cc1ccc(OCCCC(=O)Nc2ccc(S(N)(=O)=O)cc2)cc1	40.9*	0.5	-3.9	2.5	4.7	4147	-0.3	-2.5	-2.9
CCOC(=O)C1=NNC(=O)C1	-3.7	-1.9	-9.0	-3.4	0.0	3512	/	/	/
CC(=O)c1ccc(Nc2nc(C(N)Cc3ccc(N)cc3)cs2)cc1 (stereo unspecified)	-36.1	-2.0	-9.7	25.6	0.7	3911	/	/	/
SMILES	BoNT F protease	FBA Mtb inh	Anthrax LF inh2	GDH-TPI inh	BoNT-A LC inh2	Bead autofluor	BoNT-A LC CP1	BoNT-F LC CP1	Anthrax LF CP1
CC(=O)Nc1ccccc1OP1(=O)COc2ccccc2OC1	-3.9	0.8	3.8	-0.6	-0.8	8708	/	/	/
CCOCCCNC(=O)C(c1ccc(C)cc1)N(Cc1ccc2c(c1)OCO2)C(=O)CNC(C)=O (stereo unspecified)	35.1*	1.9	-3.3	8.1	0.4	3476	-0.5	1.1	-0.9
OC(CNCc1ccccc1F)COc1cccc2ccccc12 (stereo unspecified)	35.4*	0.7	5.8	-0.7	2.3	3445	0.6	-8.4	0.2
CCN(CCCNC(=O)CN1C(=O)COc2ccccc21)c1ccccc1	20.8	1.2	34.8*	5.3	30.5*	5098	0.7	-3.1	-4.2
O=C(O)c1ccc(N2C(=O)CC(N3CCN(c4ccc(Cl)cc4)CC3)C2=O)cc1 (stereo unspecified)	?	-2.5	-8.6	2.8	0.1	3771	/	/	/
CCC(=O)Nc1nnc(S(=O)(=O)N(C)c2cc(C)cc(C)c2)s1	41.7*	2.0	7.8	-1.3	-1.5	3945	0.6	0.6	1.3
COc1cccc(/C(C#N)=C/c2c(-c3ccc(Cl)cc3)nc3c(C)cccn23)c1	-6.4	-3.9	-4.1	6.8	-0.3	2678	/	/	/
COc1ccc(NC(=O)CSc2nc(N)c3cc4c(nc3n2)CC(C)(C)OC4)cc1	47.3*	2.2	11.4	1.5	4.2	4147	-0.1	3.1	1.7
O=C1CC(N2CCN(c3ccc(Cl)cc3)CC2)C(=O)N1c1ccc(F)cc1 (stereo unspecified)	56.5*	0.9	-3.3	3.4	2.6	3880	-1.5	1.1	-3.0
COc1ccc(C(Cl)=C(c2ccc(OC)cc2)c2ccc(OC)cc2)cc1	-6.8	-0.3	-3.3	20.8	-0.8	6015	/	/	/
CCOC(=O)CCCCC(=O)c1[nH]c(=O)[nH]c1CSc1nc2ccccc2[nH]1	36.5*	4.2	0.3	-0.6	5.0	7134	-0.4	-5.9	-3.2
CCCCc1ccc(C(=O)NC(C(=O)O)C(C)C)cc1 (stereo unspecified)	40.1*	1.4	-23.7	-12.5	31.2*	8775	-1.0	1.4	-3.0
Cc1ccc(CSC2=Nc3ccccc3C3=NC(=O)CN23)cc1	35.5*	6.2	-8.2	6.4	4.5	4461	-0.2	-2.5	1.9
Cc1cccc(-n2[nH]c(C)c(C=Nc3ccc4[nH]c(=O)[nH]c4c3)c2=O)c1	-7.7	-1.5	-2.3	24.4	-1.1	1986	/	/	/
COc1ccc(OCCN2C(=O)c3ccccc3C2=O)cc1	3.9	-0.6	-1.9	-3.8	1.3	2165	/	/	/
COc1ccc(-c2ncc3ccccn23)cc1	1.2	-0.3	12.9	-5.2	8.8	4513	1.5	1.3	5.8

Source: PubChem BioAssay (several laboratories)
